Source: PubChem (National Center for Advancing Translational Sciences (NCATS))
IL1B secr inh – inflammasome signaling inhibition, IL-1 beta readout; THP-1 LPS/ATP IL-1B secretion, AlphaLISA, 16 h; stronger effect = lower value; activity change, % at 57.5 µM; 360,000 compounds, 4.7% hits; AID 743279; in the data active = activity change below about -50%; inconclusive = mostly about -30% to -49%
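Secreted IL-1B measured by AlphaLISA bead assay after 16 h compound exposure of THP-1 cells; compounds (final up to 57.5 uM) added 1 h before LPS (250 ng/mL) and ATP (1.25 mM) stimulation; lower signal means less secretion.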
TDP1 cell CPT – growth inhibition of DT40 Tdp1-/-;hTDP1 cells with camptothecin (screen for TDP1 inhibitors); chicken DT40 Tdp1-/-;hTDP1 cells + 20 nM CPT, ATP luminescence, 48 h; Potency, µM (titrated, usually from 46.2 µM), usual class: inhibitors; 420,000 compounds, 12% hits; AID 686979; note: nearly all actives have a fitted effect of over 55% in size
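Cell growth measured by CellTiter-Glo luminescence after a minimum 48 h, 37 C compound exposure with 20 nM CPT in Tdp1-knockout DT40 cells stably expressing hTDP1, seeded 400/well; qHTS titration format.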
TDP1 cell noCPT – qHTS for Inhibitors of human tyrosyl-DNA phosphodiesterase 1 (TDP1): qHTS in cells in absence of CPT | DT40 Tdp1-/- hTDP1 cells, no CPT, ATP luminescence, 48 h | Potency, µM (top dose mostly 46.2 µM), actives largely listed as inhibitors | 420,000 compounds, 15% hits; note: nearly all actives have a fitted effect of over 55% in size
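Chicken DT40 Tdp1-/- cells complemented with human TDP1, screened without camptothecin (DMSO vehicle only), 400 cells/well. Compounds pin-transferred, cells incubated at 37 °C for at least 48 hr. Growth read as ATP-dependent luminescence (CellTiter-Glo, 30 min at RT).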
HT1080 IDH1KD tx – toxicity to HT-1080 IDH1 knockdown cells (counter line) | HT-1080 IDH1 knockdown viability, ATP luminescence, 48 h | Potency, µM (titrated, usually from 46.1 µM), usual class: cytotoxic | 360,000 compounds, 2% hits | AID 686971
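Using the IDH1-knockdown HT-1080 line run in the same batch and compound series as the NT line, viability after 48 h at 37 °C was determined by CellTiter-Glo luminescence and expressed as % activity.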
HT1080-NT tox – kills 2HG-producing HT-1080-NT fibrosarcoma cells | HT-1080-NT fibrosarcoma viability, CellTiter-Glo ATP luminescence, 48 h | Potency, µM (highest dose often 46.1 µM), hits mostly cytotoxic | 360,000 compounds, 1.6% hits | AID 686970;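 note: NT is the 2HG producing partner of a matched IDH1 knockdown line; nearly all actives have a fitted effect of over 55% in size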
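Viability by CellTiter-Glo luminescence after 48 h compound exposure at 37C of HT-1080-NT cells (750/well, RPMI, 5% FBS). % activity scaled between DMSO wells and medium-only wells, then curve-fitted and categorized by curve class.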
Numbers stand for hits; – = inactive; ? = inconclusive; · = no result shown; [ ] = dose if it differs, or a comment. Rows were chosen to be rich in hits. Some 19% of all compounds tested hit in one or more screens of this group. Unless noted, calls come from the whole dose curve; as a rule, active = well fitted curve in the direction sought with a large enough effect; inconclusive = small, poorly fitted or top-dose-only effect, or another doubt; inactive = no such curve, though single readings can be large; an effect the other way counts as inactive or inconclusive.

SMILES | IL1B secr inh | TDP1 cell CPT | TDP1 cell noCPT | HT1080 IDH1KD tx | HT1080-NT tox
CC(C)Oc1ccc(OCCNC2CCCC2)cc1 | – | – | – | – | –
Cc1cc(OCCN2CCC(Cc3ccccc3)CC2)ccc1[N+](=O)[O-] | -74 | ? | ? | ? | ?
COc1ccc(-n2nc(C)c3onc(C)c3c2=O)cc1 | – | – | – | – | –
N#CCCN(Cc1ccccc1)C(c1ccnc2ccccc12)c1nnnn1-c1ccc2c(c1)OCCO2 (configuration not stated) | – | ? | – | – | –
CCOC(=O)[C@@H]1[C@H]2COc3ccccc3[C@@H]2N2C(=O)N(c3ccc(C(F)(F)F)cc3)C(=O)[C@]12C | – | 18µM | ? | – | –
CCCCOc1cc(C)nc(NCc2ccccc2)n1 | – | 4.1µM | 16µM | ? | ?
Cc1cccc(NC(=O)c2sc(Cl)nc2C)c1C | – | – | – | – | –
COc1ccc(CNc2ncnc3c2c(-c2ccccc2)cn3-c2ccccc2)cc1 | · | ? | 21µM | · | ·
COC(=O)c1cc(S(=O)(=O)N(C)C2CCCCC2)c[nH]1 | – | – | – | – | –
CCC(=O)N1CCc2cc(CNC(=O)Cc3ccc(OC)c(OC)c3)ccc21 | · | – | ? | · | ·
C=C(C)C(=O)Oc1ccc(N2C(=O)[C@@H]3C4C=CC(C4)[C@@H]3C2=O)cc1 | -99 | ? | ? | – | –
COc1ccc(C2C=C(c3ccc(Br)cc3)Nc3nnnn32)c(OC)c1 (configuration not stated) | · | – | 23µM | · | ·
Cc1ccc(C(C(=O)NC2CCCCC2)N(C(=O)c2csnn2)C2CC2)cc1 (configuration not stated) | – | ? | ? | – | –
COc1cccc(CN2CC(C(=O)NC3CCCCCC3)CCC2=O)c1 (configuration not stated) | – | – | – | – | –
O=C(NCCCN1CCOCC1)c1cc2nc(-c3ccco3)cc(C(F)(F)F)n2n1 | – | – | – | – | –
COc1ccc(N=Cc2ccccc2O)cc1 | – | – | – | – | –
CC1(C)C(CSc2nc3ccccc3[nH]2)C1(Cl)Cl (configuration not stated) | ? | 23µM | ? | ? | –
COc1ccc(N2CCN(C(=O)CN=C3NS(=O)(=O)C(c4ccc(C)cc4)=C3C)CC2)cc1 | – | – | – | – | –
CCOC(=O)c1c(C)[nH]c(C(=O)OCc2ccc([N+](=O)[O-])cc2)c1C | ? | ? | – | – | –
Cc1ccc(-c2ccc(CCC(=O)O)n2-c2cccc(O)c2)cc1 | – | ? | – | – | –
Cc1cc(C)cc(NC(=O)C(=O)NCCc2sc(-c3cccc(F)c3)nc2C)c1 | · | – | – | · | ·
O=C(N/N=C/c1cccc(F)c1)c1c(O)c2ccccc2[nH]c1=O | – | 2.31µM | 2.31µM | – | –
CC(=O)c1ccc(-c2cccc(-c3nc4ccccn4c3NC3CCCCC3)c2)cc1 | -65.5 | 23.1µM | 14.6µM | ? | ?
Cc1cnc(C)c(-c2cccc3c2OC(CNC(=O)CN2C(=O)c4ccccc4C2=O)C3)n1 (configuration not stated) | · | – | – | · | ·
O=C1N2CCCCC1(Sc1ccccc1)CCC2 (configuration not stated) | – | – | – | – | –
SMILES | IL1B secr inh | TDP1 cell CPT | TDP1 cell noCPT | HT1080 IDH1KD tx | HT1080-NT tox
COc1ccccc1CNc1ncnc2ccc(-c3cccnc3)cc12 | · | ? | 20.6µM | · | ·
CCc1cccc(CC)c1NC(=O)CO/N=C(\C)c1cccs1 | – | ? | ? | – | –
CC(=O)c1ccc(-c2ccc(C(=O)N(C)Cc3nc4ccccc4c(=O)[nH]3)o2)cc1 | – | ? | 23.1µM | – | –
O/N=C/c1cccnc1Sc1ccccc1 | – | – | – | – | –
CC1CN(C(=O)CN2C(=O)c3ccccc3S2(=O)=O)CC(C)O1 (configuration not stated) | – | – | – | – | –
Cc1c(C(C)C)c(=O)n(-c2ccc(S(=O)(=O)NC(C)C)cc2)n1C | – | ? | 13µM | – | –
Cc1oc(-c2cccc(Cl)c2)nc1CN1CCC(C(=O)NCCCN2CCCC2=O)CC1 | – | – | – | – | –
CCc1ccc(C2=CC(c3cccc(C)c3)n3c(nc4ccccc43)N2)cc1 (configuration not stated) | · | ? | 2.6µM | · | ·
COc1cc(/C=C2\COC/C(=C\c3ccc(O)c(OC)c3)C2=O)ccc1O | -100 | 3.3µM | 3.3µM | ? | ?
Cc1cccc(NC(=O)Cn2c(=O)n(Cc3ccccc3)c(=O)c3sc4ccccc4c32)c1 | · | – | – | · | ·
CN1CCN(c2ccccc2NC(=O)c2ccc(-c3ccc(Cl)cc3Cl)o2)CC1 | – | 20.6µM | 23.1µM | – | –
Cc1cccc(NC(=O)c2nc[nH]c2C(=O)Nc2ccccc2[N+](=O)[O-])c1 | – | 6.5µM | 2.9µM | – | –
O=c1c2ccccc2nnn1CSc1nc2ccccc2c(=O)n1Cc1ccco1 | – | 23µM | 21µM | – | –
O=C(CCS(=O)(=O)c1ccc2c(c1)NC(=O)CO2)NCCc1ccc(Cl)cc1 | – | – | – | – | –
C/C(=N\NC(=O)COc1ccccc1[N+](=O)[O-])c1cccc(NC(=O)c2ccncc2)c1 | – | ? | 8.2µM | – | –
COC(=O)C(C)N(C(=O)c1cccc(Cl)c1)c1c(C)cccc1C (configuration not stated) | – | ? | ? | – | –
COc1ccc(-c2cc(C(=O)NCc3cccc(C(F)(F)F)c3)[nH]n2)c(C)c1 | – | 25.9µM | ? | – | –
CCCCn1c(=O)c2c(nc3n2CCCN3Cc2ccccc2)n(C)c1=O | – | ? | 23µM | – | –
COc1ccc2oc(C(=O)OCC(=O)NCc3ccc(OC)c(OC)c3)c(C)c2c1 | – | ? | ? | – | –
COc1ccc(C(=O)N(CC2CCCO2)C(C(=O)NC2CCCC2)c2ccc(Cl)cc2)cc1OC (configuration not stated) | – | ? | 18.4µM | – | –
